An excerpt weighted towards active compounds, which were near 13% of everything screened.
A350 fluor: compound fluoresces in the Alexa 350 spectral region. Compound autofluorescence, 340/450 nm, Alexa 350 dye-equivalents; stronger effect = higher value. max dye-equivalent concentration, M. 59,000 tested, 11% active. AID 590; in the data active means max dye-equivalent concentration above about 10 nM; inconclusive means mostly about 1.1 nM to 9.6 nM
HSD17B inhib: HSD17B dehydrogenase inhibition. Potency, µM (highest dose often 57.1 µM), inactives show at the top dose activity change, negative = inhibition, usual class: inhibitors. recombinant HSD17B10, NADH fluorescence kinetic. 75,000 tested, 7.6% active;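 further: the protocol describes HADH2 (HSD17B10) and not the HSD17B4 of the title; potency means the concentration at half of the fitted maximal effect; on the % scale 0 is the no-effect control and ±100 the full control effect; nearly all actives have a fitted effect of over 70% in size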
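Enzyme plus compound, 15 min room temperature; substrate mix added (NAD+ 1 mM, beta-hydroxybutyryl-CoA 90 uM final); plates read kinetically for NADH fluorescence. HADH2 was His-tagged, E. coli-derived, 20 nM.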
4-MU autofl: compound fluoresces in the 4-MU spectral region; AID 589; 59,000 tested, 11% active; compound autofluorescence, 340/450 nm, 4-MU equivalents; stronger effect = higher value; max dye-equivalent concentration, M; in the data active means max dye-equivalent concentration above about 10 nM; inconclusive means mostly about 1.1 nM to 9.6 nM
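Compounds in 100 mM Tris, pH 8.0, sat 15 min at room temperature before fluorescence was read at 340 nm excitation/450 nm emission; a per-plate six-point 4-MU standard curve converted signals to dye-equivalent concentration at each compound concentration.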
AID923: qHTS Assay for Allosteric/Competitive Inhibitors of Caspase-1: Spectroscopic Profiling in AFC Spectral Region; compound fluorescence, AFC spectral region (405/520 nm); Potency, µM (top dose mostly 57.5 µM), for inactives: top-dose fluorescence increase, most hits filed as activators; 75,000 tested, 1.1% active; further: potency means the concentration at half of the fitted maximal effect; 0% is about no effect
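Titrations up to 57 uM read every 20 sec for 3 min (405/520 nm) with 50 nM caspase 1 and 5 uM Ac-WEHD-AFC, pH 7.5 HEPES buffer. Fluorescence-vs-time intercept gave baseline, scaled against on-plate AFC standard.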
HADH2 inhib: blocks human hydroxyacyl-CoA dehydrogenase type II; Q99714; recombinant HADH2, NADH fluorescence, beta-hydroxybutyryl-CoA; Potency, µM (titrated, usually from 57.1 µM), without a hit: at the top dose activity change, negative = inhibition, most hits filed as inhibitors; 73,000 tested, 3.4% active; AID 886; further: potency means the concentration at half of the fitted maximal effect; on the % scale 0 is the no-effect control and ±100 the full control effect; nearly all actives have a fitted effect of over 60% in size
Target sequence (Q99714 whole entry, looked up, one chain of several): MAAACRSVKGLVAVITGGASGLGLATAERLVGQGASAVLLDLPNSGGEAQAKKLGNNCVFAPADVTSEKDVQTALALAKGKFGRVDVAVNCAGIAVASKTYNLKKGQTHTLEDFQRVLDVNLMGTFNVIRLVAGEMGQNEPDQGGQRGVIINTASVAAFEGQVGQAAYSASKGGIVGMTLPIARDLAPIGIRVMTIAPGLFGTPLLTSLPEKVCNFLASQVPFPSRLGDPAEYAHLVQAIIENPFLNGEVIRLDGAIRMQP
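His-tagged recombinant enzyme from E. coli, 20 nM, preincubated 15 min RT with compound; reaction started with 1 mM NAD+ and 90 uM beta-hydroxybutyryl-CoA in 100 mM Tris-HCl pH 9.0. NADH fluorescence (ex 360/em 450) read over 4 min; last-minus-first difference.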
* = called active by the depositor; i = inactive; ? = inconclusive; nt = not tested or not shown; [ ] = dose if it differs, or a comment. Unless noted, the call rests on the fitted dose curve; in most records, active means well fitted curve in the direction sought with a large enough effect; inconclusive means small, poorly fitted or top-dose-only effect, or another doubt; inactive means no such curve, though single readings can be large; an effect the other way counts as inactive or inconclusive.

SMILES	A350 fluor	HSD17B inhib	4-MU autofl	AID923	HADH2 inhib
CC(C)=CCC/C(C)=C/CO/N=C1/C[C@@H](O)[C@@H](O)[C@@H]2[C@@H]3C(=O)N(Cc4ccccc4)C(=O)[C@H]3CC[C@H]12	nt	-4.1%[11.4 µM]	nt	0.0%[11.5 µM]	3.1%[11.4 µM]
CCc1ccc2oc(-c3cccc(NC(=O)c4cccnc4)c3)nc2c1	i	-5.3%	i	-1.9%	13.0%
c1ccc(CSc2nnc3c4ccccc4c4ccccc4c3n2)cc1	i	-0.8%[11.4 µM]	i	-3.5%[11.5 µM]	7.7%[11.4 µM]
N#C[C@H](Cc1ccc(O)cc1)c1ccc(O)cc1	nt	5.1%	nt	-1.9%	4.0%
COC(=O)C/C=C\[C@@H](C)[C@@H](/C=N\OC[C@@H](O)COCc1ccco1)NS(=O)(=O)c1ccc(C)cc1	nt	3.4%[11.4 µM]	nt	-3.3%[11.5 µM]	0.2%[11.4 µM]
c1ccc2c(c1)oc1c(NCc3ccc4c(c3)OCO4)ncnc12	i	-7.6%	i	-0.7%	22.5%
COC(=O)c1ccc(C(/C=C/[C@@H](C)C(=O)N(C)C)NC(=O)OCc2ccccc2)cc1 (some centres not stated)	nt	-3.7%	nt	-1.8%	17.7%
CCOc1cc(C)c(S(=O)(=O)Nc2ccc(Cl)cn2)cc1C	?	3.7%	i	-1.0%	3.3%
CCCN(CCC)c1nc(C)cc(C(C#N)c2nc3ccccc3o2)n1 (configuration not stated)	3.4e-08M*	10.2%	2.65e-08M*	17.0%	5.7%
Cc1ccc(C2CC(=O)c3cnc(N4CCN(c5ccccc5)CC4)nc3C2)cc1 (configuration not stated)	1.77e-08M*	?	1.48e-08M*	-1.6%	25.1µM*
COc1ccc(C)cc1NC(=O)NC1CCN(Cc2ccccc2)CC1	i	5.1%	i	0.1%	4.1%
O=C1CC[C@](CCc2nc3ccccc3[nH]2)(c2ccccc2)C(=O)N1	i	-3.5%[11.4 µM]	i	-0.7%[11.5 µM]	8.6%[11.4 µM]
CCCCC(C(=O)NCCC(C)C)N(CCCN1CCOCC1)C(=O)c1snc(C(N)=O)c1N (configuration not stated)	1.04e-07M*	?	1.13e-07M*	4.1%	-11.0%
COc1ccc(NC(C)=O)cc1NC(=O)CCn1c(=O)sc2ccccc21	1.87e-08M*	-5.6%	1.64e-08M*	2.0%	-5.4%
O=S(=O)(NCCCCCCc1ccccc1)c1cccc2c(Cl)cccc12	nt	-16.0%	nt	1.7%	-4.4%
Cc1ccccc1NC(=O)c1ccccc1O	1.37e-08M*	25.1µM*	1.37e-08M*	0.8%	?
CCOc1cc(S(=O)(=O)N2CCC(Cc3ccccc3)CC2)c(OCC)cc1-n1cnnn1	i	25.1µM*	i	2.3%	?
CCc1ccccc1N(CC(=O)NCc1ccco1)C(=O)c1snc(C(N)=O)c1N	2.47e-07M*	?	2.56e-07M*	12.5%	?
COc1cccc(N2CCN(C(=O)c3ccc(=O)oc3)CC2C)c1 (configuration not stated)	8.35e-08M*	nt	7.42e-08M*	nt	nt
COc1cccc(NS(=O)(=O)c2ccc3[nH]cc(C(=O)NCCN4CCOCC4)c(=O)c3c2)c1	i	-12.3%	i	-0.5%	-3.6%
CCC(CCC(=O)Nc1ccn(-c2ccccc2)n1)C(=O)O (configuration not stated)	i	2.9%	i	-0.7%	-4.9%
COc1ccc(CC(=O)Nc2ccc(-c3noc(-c4cc(OC)c(OC)c(OC)c4)n3)cc2)cc1	i	31.6µM*	i	-0.8%	-0.8%
COC(=O)c1ccccc1NC(=O)NC1CCN(Cc2ccccc2)CC1	i	25.1µM*	i	1.4%	-5.7%
CCOc1ccc(S(=O)(=O)Nc2ccc(Cl)cn2)c(C)c1C	1.59e-07M*	-18.6%	1.09e-07M*	-1.6%	-4.1%
Cc1cc(=O)oc2c(OS(C)(=O)=O)c(OS(C)(=O)=O)ccc12	6.9e-08M*	i[11.4 µM]	5.91e-08M*	5.3%[11.5 µM]	14.5%[11.4 µM]
SMILES	A350 fluor	HSD17B inhib	4-MU autofl	AID923	HADH2 inhib
Cc1nc(N2CCN(c3ccccc3)CC2)nc2c1C(=O)CC(c1ccccc1)C2 (configuration not stated)	?	-5.5%	1.32e-08M*	-2.3%	-9.1%
CCOC(=O)C1=C(C)Nc2nc(SCC)[nH]c(=O)c2C1c1ccncc1 (configuration not stated)	1.37e-08M*	-1.5%	?	0.2%	10.4%
COCCCNc1oc(-c2ccccc2F)nc1C#N	nt	20µM*	nt	0.5%	31.6µM*
CCOc1cc(S(=O)(=O)NCCc2cccc(C)c2)c(OCC)cc1-n1cnnn1	i	31.6µM*	i	-0.6%	124.3%
O=c1cnc2cnc(Nc3ccccc3)nc2n1Cc1cccs1	i	3.9%	i	11.8%	6.7%
COCCCNc1oc(-c2ccccc2OC)nc1C#N	1.06e-07M*	31.6µM*	8.84e-08M*	0.0%	25.1µM*
CC(=O)N(C[C@@H](C)C(=O)O)c1c(I)cc(I)c(N)c1I	i	3.6%[25.6 µM]	i	-2.2%[25.7 µM]	-6.2%[25.6 µM]
Cc1cc(NC(=O)CSc2ccc3nnc(-c4cccs4)n3n2)no1	nt	0.9%	nt	1.1%	-16.0%
Cn1cccc1C(=O)N1CCC[C@@]2(CCN(C(=O)Nc3cccc(C#N)c3)C2)C1	i	4.0%	i	0.3%	0.1%
N#Cc1ccc(CN2CCCC3(CCN(C(=O)c4cnccn4)CC3)C2)cc1	1.09e-08M*	3.5%	?	-0.3%	5.3%
CC1=C(C)NC(=S)SC1	i	-1.1%	i	-0.3%	7.94µM*
O=C(c1cc(C(F)(F)F)cc(C(F)(F)F)c1)N1CCC[C@@]2(CCN(c3ccccc3)C2)C1	i	-14.1%	i	1.3%	7.1%
Cn1c(=O)c2c(nc(SCc3nn[nH]n3)n2Cc2ccccc2F)n(C)c1=O	1.41e-08M*	1.6%	1.08e-08M*	-2.8%	-23.5%
CCN(CC)CCCN(Cc1cc2cc3c(cc2[nH]c1=O)OCCO3)C(=O)Nc1ccccc1	1.96e-07M*	25.1µM*	2.26e-07M*	-3.0%	31.6µM*
Cc1cc(NC(=O)CSc2n[nH]c(CC(C)C)n2)no1	i	10.2%	i	1.0%	-4.2%
CCc1ccc(NC(=O)c2cc(-c3ccc(OC)cc3)on2)cc1	?	25.1µM*	i	0.3%	?
COC(=O)C(/C=C/C(C)Cc1cc(Br)cc(OCc2ccccc2)c1OC)OCc1ccccc1 (configuration not stated)	nt	-4.7%[11.4 µM]	nt	-3.1%[11.5 µM]	-4.4%[11.4 µM]
Cc1ccc(-c2nnc3ccc(SCC(=O)Nc4cc(C)on4)nn23)cc1	2.93e-08M*	?	3e-08M*	-0.9%	?
O=C(O)[C@H]1CCCC[C@@H]1C(=O)Nc1nc2ccccc2[nH]1	i	0.8%[11.4 µM]	i	0.2%[11.5 µM]	-1.0%[11.4 µM]
O=C(Nc1ccccc1)N(CCCN1CCOCC1)Cc1cc2cc3c(cc2[nH]c1=O)OCCO3	3.7e-07M*	25.1µM*	2.61e-07M*	0.9%	?
O=C(Nc1ccccc1)c1ccccc1O	nt	?	nt	4.2%	-6.8%
Cc1nc(SCc2ccccc2C)n[nH]1	i	5.0%	i	-0.9%	5.3%

Bioassay records deposited in PubChem BioAssay by National Center for Advancing Translational Sciences (NCATS).
